This is part of a sample that, as a whole, favours compounds with a hit. Of some 83,000 tested, about 20% had one in any assay.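 Compound tested at a single concentration for 48 hours in 96-well plates; a percent growth value below 10 was scored as active.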 Calls of active or inactive are those of the source.

The subject of the assay is HL-60(TB) leukemia. Briefly: NCI-60 one-dose screen, 48 h (100 = growth as untreated, 0 = no growth, -100 = all killed). The following applies: 10 µM unless noted.
In the case of `CCOC(=O)c1c2c(n(-c3ccc(C#N)cc3)c1-c1ccccc1)C=CCC2`, the growth was 82.9% (inactive).
Under `CN(C)c1ccc(/C=N/NC(=O)CSc2nc3sc4c(c3c(=O)n2-c2ccccc2)CCCCC4)cc1` stands 86.8% (inactive); under `CC[C@@H](C)[C@H](NC(=O)Cn1cc(CNC(=O)[C@@H](NC(=O)OCc2ccccc2)C(C)C)nn1)C(=O)O`, 113% (inactive); under `COc1ccc2c(c1)OC(N)=C(C#N)C2c1ccc(F)cc1` (stereo not given), -14.7% (active).
Take `C=C1SC(=Nc2ccccc2Cl)N(C(=O)c2sc3ccccc3c2Cl)C1(C)C`: the growth is 1.29% (active).
Under `COc1ccc(-c2cc(-c3cccs3)n(N=O)c(=O)c2C#N)cc1` stands 94.7% (inactive).
For the compound `COc1cc(/C=C/C(=O)c2ccc(F)cc2)ccc1OCCCCOc1cc2c(cc1OC)C(=O)N1CCCC1C=N2` (stereo not given), the growth is -32.6% (active).
The result for `COC(=O)c1cc2cc(-c3ccc(OC)cc3)cnc2[nH]1` reads -2.68% (active); that for `O=C(O)Cc1ccc(O)c(O)c1`, 82.1% (inactive); that for `S=C(Cc1ccc(-c2ccccc2)cc1)N1CCOCC1`, 98.9% (inactive).
In the case of `CC(=O)N1CCN(CCNC(=O)n2cc(-c3ccncc3)c(-c3cc(O)cc(Cl)c3)n2)CC1`, the growth was 59.9% (inactive).
For the compound `COC[C@H](C)n1c(C2CCOCC2)nc2cnc3cc(-c4c(C)noc4C)c(OC)cc3c21`, the growth is 31.5% (inactive).
As to `Cc1cc(=O)n(C(=S)Nc2ccc(Cl)cc2)c2cc(O)ccc12`, the growth was 111% (inactive).
In the case of `CCN(CC)CCSCCCNc1c2ccc(Cl)cc2nc2ccc(OC)cc12`, the growth is -35.4% (active).
As for `C=C1CCC2C(C)(CO)C(O)CCC2(C)C1C/C=C1/C(=O)OCC1Oc1ccccc1C` (stereo not given), the growth is 57.4% (inactive).
